Records with an inconclusive call do not appear. A call without a number means that no potency is given here. Activity calls are given as the source filed them. Calls come from the whole dose curve; as a rule, active = well fitted curve in the direction sought with a large enough effect; inconclusive = small, poorly fitted or top-dose-only effect, or another doubt; inactive = no such curve, though single readings can be large; an effect the other way counts as inactive or inconclusive.
How the values were obtained:
[1] = target: Glutathione peroxidase 1 (Homo sapiens) (UniProt P07203); experiment: Primary qHTS Assay for Inhibitors of Recombinant Selenoprotein Glutathione Peroxidase 1 (GPX1) (AID 1845191); conditions: recombinant GPX1, GR-coupled NADPH fluorescence, 15 min; series mostly up to 48.8 µM; note: nearly all actives have a fitted effect of over 65% in size; note: potency is the fitted concentration of half-maximal effect
Glutathione peroxidase 1 (Homo sapiens), sequence (P07203 whole entry, looked up): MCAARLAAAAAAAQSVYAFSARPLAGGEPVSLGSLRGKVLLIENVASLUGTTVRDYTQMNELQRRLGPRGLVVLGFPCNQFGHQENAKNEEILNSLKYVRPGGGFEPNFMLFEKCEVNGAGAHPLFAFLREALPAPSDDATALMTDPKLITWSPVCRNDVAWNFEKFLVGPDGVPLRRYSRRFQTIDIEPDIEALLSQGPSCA
Summary of the method: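 NADPH consumption tracked by fluorescence at 340/450 nm between t=0 and t=15 min, room temperature. Final mix: 10 nM GPX1, 100 nM glutathione reductase, 1 mM GSH, 0.5 mM NADPH, 0.5 mM cumene hydroperoxide, 0.01% BSA; 30 min compound–enzyme preincubation.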

[2] = target: Phospholipid hydroperoxide glutathione peroxidase GPX4 (Homo sapiens) (UniProt P36969); experiment: Primary qHTS Assay for Inhibitors of Recombinant Selenoprotein Glutathione Peroxidase 4 (GPX4) (AID 1845192); conditions: recombinant GPX4, GR-coupled NADPH fluorescence, 15 min; series mostly up to 50 µM; note: nearly all actives have a fitted effect of over 65% in size; note: potency is the fitted concentration of half-maximal effect
Phospholipid hydroperoxide glutathione peroxidase GPX4 (Homo sapiens), sequence (P36969 whole entry, looked up): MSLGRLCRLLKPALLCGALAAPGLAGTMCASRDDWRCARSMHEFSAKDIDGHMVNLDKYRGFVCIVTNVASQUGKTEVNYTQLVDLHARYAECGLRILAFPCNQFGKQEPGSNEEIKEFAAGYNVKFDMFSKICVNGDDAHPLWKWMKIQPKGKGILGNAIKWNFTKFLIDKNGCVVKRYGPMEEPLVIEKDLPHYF
Summary of the method: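 NADPH consumption followed by fluorescence at 340/450 nm, t=0 and after 15 min at room temperature. Reaction started with cumene hydroperoxide (0.5 mM final) after 30 min compound–GPX4 preincubation; final 200 nM GPX4, 100 nM GR, 1 mM GSH, 0.5 mM NADPH.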

[3] = Quantitative High-Throughput drug screen in 47 multiple myeloma cell lines against the NCATS MIPE library collection: Delta47_JCRB cell viability assay (AID 1918925; note: nearly all actives have a fitted effect of over 45% in size; note: potency is the fitted concentration of half-maximal effect); conditions: Delta47 myeloma viability, CellTiter-Glo ATP, 48 h; series mostly up to 45.8 µM
Summary of the method: (§1)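 Myeloma cells (500 per well) were exposed to MIPE 4.0 compounds by pin transfer and incubated 48 hours at 37C, 5% CO2. Viability was read as ATP by CellTiter-Glo luminescence, normalised to DMSO (100%) and media-only (0%) wells.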

[4] = Quantitative High-Throughput drug screen in 47 multiple myeloma cell lines against the NCATS MIPE library collection: EJM_DSMZ cell viability assay (AID 1918926; note: nearly all actives have a fitted effect of over 30% in size; note: potency is the fitted concentration of half-maximal effect); conditions: EJM myeloma cell viability, CellTiter-Glo ATP, 48 h; series mostly up to 45.8 µM
Summary of the method: as §1

[5] = Quantitative High-Throughput drug screen in 47 multiple myeloma cell lines against the NCATS MIPE library collection: AMO1_DSMZ cell viability assay (AID 1918927; note: nearly all actives have a fitted effect of over 30% in size; note: potency is the fitted concentration of half-maximal effect); conditions: AMO1 myeloma cells viability, CellTiter-Glo ATP luminescence, 48 h; series mostly up to 45.8 µM
Summary of the method: as §1

[6] = Quantitative High-Throughput drug screen in 47 multiple myeloma cell lines against the NCATS MIPE library collection: Karpas620_DSMZ cell viability assay (AID 1918959); conditions: Karpas620 myeloma viability, CellTiter-Glo ATP luminescence, 48 h; series mostly up to 45.8 µM; note: nearly all actives have a fitted effect of over 30% in size; note: potency is the fitted concentration of half-maximal effect
Summary of the method: (§2)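 Approved and investigational drugs from MIPE 4.0 were added by pin tool to 500 cells per well. After 48 hours at 37C, ATP-based CellTiter-Glo luminescence indicated remaining viability.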

[7] = Quantitative High-Throughput drug screen in 47 multiple myeloma cell lines against the NCATS MIPE library collection: KMM1_JCRB cell viability assay (AID 1918960); conditions: KMM1 myeloma viability, CellTiter-Glo ATP luminescence, 48 h; series mostly up to 45.8 µM; note: nearly all actives have a fitted effect of over 30% in size; note: potency is the fitted concentration of half-maximal effect
Summary of the method: (§3)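 500 cells/well; MIPE 4.0 library pinned in; 48 h, 37 °C, 5% CO2; CellTiter-Glo ATP luminescence. Controls: DMSO = 100% viability, medium only = 0%.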

[8] = target: Luciferin 4-monooxygenase (Photinus pyralis) (UniProt P08659); experiment: Primary firefly luciferase (FLuc) qHTS assay for identification of artifact compounds. (AID 1845220); conditions: purified firefly luciferase, luminescence, 5 min; series mostly up to 54.1 µM; note: nearly all actives have a fitted effect of over 60% in size
Summary of the method: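 Cell-free, 1536-well qHTS. Buffer pH 7.6 with 0.01% Tween-20 and 0.05% BSA; 10 uM D-luciferin, 10 uM ATP; 10 nM P. pyralis luciferase; luminescence after 5 min.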

[9] = Primary fluorescence-based thiol-reactive (MSTI) qHTS assay for identification of artifact compounds. (AID 1845221); conditions: MSTI thiol-reactivity probe, 1 h; series mostly up to 53.8 µM;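 note: thiol-reactive compounds lower the probe fluorescence signal; nearly all actives have a fitted effect of over 65% in size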
Summary of the method: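 A multi-concentration qHTS design tested compounds against 4 uM MSTI, pH 7.4 phosphate-buffered saline. Plates were protected from light for 1 h at room temperature before imaging fluorescence.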

[10] = tested on: Nanoluciferase (engineered Oplophorus gracilirostris luciferase); experiment: Primary Nanoluciferase (NLuc) qHTS assay for identification of artifact compounds. (AID 1845222); conditions: NLuc-conditioned medium, Nano-Glo luminescence, 5 min; series mostly up to 54.1 µM
Summary of the method: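 Compounds are pinned into diluted (1:55) conditioned medium of NLuc-expressing S16 cells and held 15 min at room temperature protected from light. Nano-Glo substrate follows, and luminescence is read 5 min later.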

[11] = Quantitative High-Throughput drug screen in 47 multiple myeloma cell lines against the NCATS MIPE library collection: FR4_PLB cell viability assay (AID 1918924; note: nearly all actives have a fitted effect of over 35% in size; note: potency is the fitted concentration of half-maximal effect); conditions: FR4_PLB myeloma cells viability, CellTiter-Glo ATP, 48 h; series mostly up to 45.8 µM
Summary of the method: as §2

[12] = Quantitative High-Throughput drug screen in 47 multiple myeloma cell lines against the NCATS MIPE library collection: ARD_JJKsccE7 cell viability assay (AID 1918929; note: potency is the fitted concentration of half-maximal effect); conditions: ARD myeloma cell line viability, CellTiter-Glo, 48 h; series mostly up to 45.8 µM
Summary of the method: as §1

[13] = Quantitative High-Throughput drug screen in 47 multiple myeloma cell lines against the NCATS MIPE library collection: ARP1_JJKsccF8 cell viability assay (AID 1918928; note: nearly all actives have a fitted effect of over 40% in size; note: potency is the fitted concentration of half-maximal effect); conditions: ARP1 myeloma cells viability, CellTiter-Glo ATP, 48 h; series mostly up to 45.8 µM
Summary of the method: as §3

[14] = Primary redox qHTS assay for identification of artifact compounds. (AID 1845223); conditions: Amplex Red/HRP redox cycling with DTT, fluorescence; series mostly up to 53.8 µM
Summary of the method: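 Redox-cycling detection via DTT (250 uM final) oxidation coupled to Amplex Red (25 uM)/HRP (250 mU/mL) in HBSS. 15 min preincubation plus 30 min after DTT, room temperature. Ex/Em 525/598 nm; 4-parameter Hill fit against DMSO and 10 uM DA3003.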

SMILES	Potency [1]	Potency [2]	Potency [3]	Potency [4]	Potency [5]	Potency [6]	Potency [7]	Potency [8]	Potency [9]	Potency [10]	Potency [11]	Potency [12]	Potency [13]	Potency [14]
COc1cc(C(C)C)c2c(c1)S(=O)(=O)N(COc1cc(=O)n3cccc(OCCN4CCCCC4)c3n1)C2=O	inactive	inactive	16.6 µM (active)	18.7 µM (active)	13.2 µM (active)	20.9 µM (active)	26.4 µM (active)							
CC(O)C1C(=O)N2C(C(=O)O)=C(SC3CNC(C(=O)N(C)C)C3)C(C)C12 (configuration not stated)		inactive	inactive	inactive		inactive	inactive	inactive	inactive	inactive	inactive	inactive		
O=c1[nH]nc(Sc2ncc([N+](=O)[O-])s2)n1-c1ccc2c(c1)OCCO2		inactive	2.35 µM (active)	2.96 µM (active)	6.62 µM (active)		5.9 µM (active)				7.43 µM (active)	7.43 µM (active)	2.96 µM (active)	
O=C1CCC[C@@H]2[C@H]3CCC[N+]4([O-])CCC[C@@H](CN12)[C@@H]34 (some centres not stated)		inactive	inactive	inactive		inactive		inactive	inactive	inactive	inactive	inactive	inactive	inactive
COc1cc(OC2CCN(C)CC2)ccc1Nc1ncc2c(n1)n(C1CCCC1)c(=O)n2C	inactive	inactive	5.9 µM (active)		11.8 µM (active)							9.35 µM (active)	16.6 µM (active)	
Cc1cc(Nc2cc(NC(=O)c3c(Cl)cccc3Cl)ccn2)nc(N)n1	inactive	inactive	18.7 µM (active)	16.6 µM (active)	0.187 µM (active)		0.418 µM (active)						0.296 µM (active)	
COC(=O)Nc1ccc(-c2nc(N3CCOCC3)c3cnn(C4CCN(Cc5cccnc5)CC4)c3n2)cc1	inactive		0.0935 µM (active)	1.48 µM (active)	inactive	inactive		inactive	inactive	inactive	0.0469 µM (active)		0.0743 µM (active)	inactive
Cn1c2ccccc2c2c3c(c4c5ccccc5n(CCC#N)c4c21)CNC3=O	inactive		1.48 µM (active)	2.96 µM (active)		2.35 µM (active)	0.935 µM (active)	inactive				2.35 µM (active)	7.43 µM (active)	inactive
O=C(O)Cn1nnc(-c2cc(N3CCC(Oc4cc(F)ccc4Br)CC3)no2)n1	inactive		inactive	inactive		inactive	inactive	inactive			inactive		inactive	inactive
CC[C@H](CO)Nc1nc(NCc2ccccc2)c2ncn(C(C)C)c2n1	inactive	inactive	16.6 µM (active)	26.4 µM (active)	9.35 µM (active)	inactive								
C[C@@H]1CN(CC(=O)Nc2ccc3c(c2)Cc2cccc(-c4cc(=O)cc(N5CCOCC5)o4)c2S3)C[C@H](C)O1	inactive		2.64 µM (active)		5.26 µM (active)		10.5 µM (active)				16.6 µM (active)	18.7 µM (active)	9.35 µM (active)	
CN1c2cc(O)c(N=NC(N)=O)cc2CC1S(=O)(=O)O (configuration not stated)	inactive	inactive		inactive			inactive						inactive	
CCOc1ccccc1OCCNC(C)Cc1ccc(OC)c(S(N)(=O)=O)c1 (configuration not stated)		inactive	inactive	inactive		inactive	inactive	inactive	inactive	inactive	inactive	inactive	inactive	inactive
Cc1ccc(S(=O)(=O)Nc2cc(Cl)ccc2C(=O)Nc2nc(-c3ccccc3)cs2)cc1	inactive		4.69 µM (active)		9.35 µM (active)		4.18 µM (active)				20.9 µM (active)	7.43 µM (active)	20.9 µM (active)	
CN(C)CCCN=c1c2ccccc2n(C)c2[nH]c(=O)n(C)c(=O)c12	inactive	inactive	16.6 µM (active)	20.9 µM (active)	2.96 µM (active)		4.69 µM (active)					5.26 µM (active)	18.7 µM (active)	
O=C(NCCCNc1nc(Nc2cccc(NC(=O)N3CCCC3)c2)ncc1I)c1cccs1	inactive	inactive	4.69 µM (active)			inactive	inactive						16.6 µM (active)	
CC(C)(C)c1cc(C(C)(C)C)c(NC(=O)c2c[nH]c3ccccc3c2=O)cc1O	inactive	17.8 µM (active)	inactive		inactive	inactive	inactive					inactive		
Clc1cccc(-n2nnnc2NCc2ccccc2Oc2ccccn2)c1Cl		inactive		inactive				inactive		inactive				inactive
CC(=O)Nc1sc2c(c1-c1nc3ccccc3s1)CNC2	3.6 µM (active)		16.6 µM (active)	23.5 µM (active)		inactive	inactive	inactive			20.9 µM (active)		11.8 µM (active)	inactive
CCN1CCN(CC(=O)Nc2ccc(-c3cccc4c(=O)cc(N5CCOCC5)oc34)c3sc4ccccc4c23)CC1	inactive	inactive	0.418 µM (active)	13.2 µM (active)			0.132 µM (active)					0.0118 µM (active)	0.264 µM (active)	

Reference: PubChem BioAssay (NCATS)
